{
  "source": "PubChem BioAssay (NCI)",
  "note": "Values joined by “and” are separate entries in the source; they are usually repeats but may differ in a detail not shown here. Equal values may be shown once. This is part of a sample that, as a whole, favours compounds with a hit. Of some 83,000 tested, about 20% had one in any assay.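 Method: cells in 96-well plates; compound added at one concentration; 48 h incubation; percent growth measured; values under 10 scored active.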 Active and inactive are the calls of the source.",
  "data": [
    {"system": "HL-60(TB) leukemia", "assay": "NCI-60 one-dose screen, 48 h (100 = growth as untreated, 0 = no growth, -100 = all killed)", "conditions": "10 µM unless noted", "experimental": "Growth inhibition of the HL-60(TB) human tumor cell line is measured as a screen for anti-cancer activity. Cells are grown in 96 well plates and exposed to the test compound for 48 hours. Compounds are tested at a single concentration, which is 10^-5 M for most compounds. The reported endpoint is percent growth (GI% or GIPRCNT), where numbers from 0 - 100% represent growth inhibition, and numbers from -100% - 0 represent cell death. For example, a value of 40 represents 60% growth inhibition. A value of 0 means no net growth occurred over the course of the experiment. A value of -40 indicates 40% of cells at the beginning of the experiment died by the end of the experiment. A value of -100 means all cells are dead at the end of the experiment.\nNCI-60 Human Tumor Cell Lines Screen was performed using the standard one-dose NCI protocol, which is described in more detail at https://dtp.cancer.gov/discovery_development/nci-60/default.htm.\nCompounds with GIPRCNT values below 10 were considered active. Activity score was based on GIPRCNT using the following formula: […]\nScore is 0 for GIPRCNT values of 100 or above, 50 for GIPRCNT values of 0, and 100 for GIPRCNT values of -100.", "values": [
      {"smiles": "CCSc1nc(Cl)c(C#N)c(-c2ccc(F)cc2)n1", "growth": "81.3% (inactive)"},
      {"smiles": "CC(C)[N+](C)(C)CC(O)COc1cccc2ccccc12", "note": "(stereo not given)", "growth": "126% (inactive)"},
      {"smiles": "CCCCCCC(C)CC1=C(O)c2ccccc2C(=O)C1=O", "note": "(stereo not given)", "growth": "37.5% (inactive)"},
      {"smiles": "O=C(NCc1cccnc1)c1ccc([N+](=O)[O-])o1", "growth": "9.68% (active)"},
      {"smiles": "O=C1CSC(c2ccccc2Cl)N1c1nnc(Cn2nnc3ccccc32)o1", "note": "(stereo not given)", "growth": "84.4% (inactive)"},
      {"smiles": "CC(C)(C)c1ccc(OP(=S)(N/N=C/c2ccccc2O)Oc2ccc(C(C)(C)C)cc2)cc1", "growth": "77.8% (inactive)"},
      {"smiles": "CN1CCN(CCCOc2ccc3nc(Nc4ccc(C(F)(F)F)c(Cl)c4)ccc3c2)CC1", "growth": "12.5% (inactive)"},
      {"smiles": "COC(=O)c1ccc([N+](=O)[O-])c(C)c1", "growth": "85.5% (inactive)"},
      {"smiles": "O=C(Nc1cccnc1Nc1ccc(F)cc1)c1cn(Cc2cccc(Oc3ccccc3)c2)nn1", "growth": "26.3% (inactive)"},
      {"smiles": "CN1CCN(Cc2ccc3c(NNC(=O)c4ccccc4)nc4cc(F)ccc4n23)CC1", "growth": "7.8% (active)"},
      {"smiles": "OCCN1CCN(CCCN2c3ccccc3Sc3ccc(Cl)cc32)CC1", "growth": "85.8% (inactive) and 73.9% (inactive)"},
      {"smiles": "COc1cc2c(cc1OC)N(CCO)C1=C(C(=O)OC1)C2c1ccc(Cl)c(Cl)c1", "note": "(stereo not given)", "growth": "93.4% (inactive)"},
      {"smiles": "C#CC[C@@H]1C[C@]2(C)[C@H]3CC=C4[C@H]5[C@@H](C)[C@H](C)CC[C@]5(C(=O)NCCCCN)CC[C@@]4(C)[C@]3(C)CC[C@H]2C(C)(C)[C@H]1OC(C)=O", "growth": "21.3% (inactive)"},
      {"smiles": "C#CC(=O)Nc1cccc(Nc2nc3c(c(NCc4ccccc4)n2)CCCC3)c1", "growth": "-25.5% (active)"},
      {"smiles": "CC(=O)Nc1ccc(S(=O)(=O)Nc2cccc(-c3nc(-c4ccc(NC(=O)c5cccnc5)cc4Cl)no3)c2)cc1", "growth": "24% (inactive)"},
      {"smiles": "COCC(=O)NC/C=C/c1ccc2ncnc(Nc3ccc(Oc4ccc(C)nc4)c(C)c3)c2c1", "growth": "22.2% (inactive)"},
      {"smiles": "O=C(CSc1nc(-c2ccccc2)[nH]c1S(=O)(=O)c1ccccc1)NC1CC1", "growth": "101% (inactive)"},
      {"smiles": "O=Nc1c(O)ccc2ccccc12.O=Nc1c(O)ccc2ccccc12.O=Nc1c([O-])ccc2ccccc12.[Fe+3]", "growth": "105% (inactive)"},
      {"smiles": "CCN(CC)CCOc1ccc2c(c1)C(=O)c1cc(OCCN(CC)CC)ccc1-2", "growth": "94.2% (inactive) and 36.5% (inactive)"},
      {"smiles": "COc1ccc(NC(=O)c2cc3ccccc3nc2Nc2cc(OC)c(OC)c(OC)c2)cc1", "growth": "67.3% (inactive)"},
      {"smiles": "COc1ccc(C(C)=O)cc1S(=O)(=O)Nc1c(N)nc(SC)[nH]c1=O", "growth": "96.8% (inactive)"},
      {"smiles": "Clc1ccc(Sc2cnc(-c3ccccc3)o2)cc1", "growth": "99.5% (inactive)"},
      {"smiles": "C[C@H](NC(=O)[C@@H](C)N)[C@H](Oc1ccc2c(cnn2-c2ccc(F)cc2)c1)c1ccc2c(c1)OCCO2", "growth": "25.8% (inactive)"},
      {"smiles": "Cc1cn(-c2cc(C(=O)Nc3cccc(C#Cc4cccc5[nH]nc(N)c45)c3)cc(C(F)(F)F)c2)cn1", "growth": "25.1% (inactive)"},
      {"smiles": "CC1CN(c2oc(-c3ccccc3)nc2C#N)CC(C)O1", "note": "(stereo not given)", "growth": "101% (inactive)"},
      {"smiles": "COc1ccccc1/C=C/C(=O)/C=C/c1ccccc1O", "growth": "-5.37% (active)"},
      {"smiles": "O=C(O)c1ccccc1C(=O)OC1CCCC2CCCC21", "note": "(stereo not given)", "growth": "104% (inactive)"},
      {"smiles": "CN[C@@]12CC3(C=CC(=O)C=C3)O[C@]1(Cc1ccc(OC)cc1)N(C)C(=O)N2", "growth": "0.452% (active)"},
      {"smiles": "NC(=S)N/N=C1\\CCCC(C(F)(F)F)C1", "note": "(stereo not given)", "growth": "89% (inactive)"},
      {"smiles": "COc1cc(-c2ncn(/C=C\\C(=O)OC(C)C)n2)cc(C(F)(F)F)c1", "growth": "7.55% (active)"},
      {"smiles": "CCC1=C[C@]2(C3CC(=O)N(c4ccccc4)C3=O)CC(C(C)(C)C)C[C@@H]2[C@@H]2C(=O)N(c3ccccc3)C(=O)[C@H]12", "note": "(stereo not given in full)", "growth": "84.1% (inactive)"},
      {"smiles": "CN1CCN(Cn2nc(-c3cc(Cl)cc(Cl)c3Cl)n(/N=C/c3ccc(Cl)cc3)c2=S)CC1", "growth": "-38.6% (active)"},
      {"smiles": "O=c1c2cc(F)ccc2sc2c(NCCCNCCO)nc3ccc(Cl)cc3c12", "growth": "45.4% (inactive)"},
      {"smiles": "O=C(NCCCN1CCOCC1)c1cccc(N2C(=O)/C(=C/c3ccc(F)cc3)SC2=S)c1", "growth": "99.6% (inactive)"},
      {"smiles": "CCOC(=O)Nc1nc2ccccc2[nH]1", "growth": "101% (inactive) and -38.2% (active)"},
      {"smiles": "COc1cc([C@@H]2c3cc4c(cc3[C@H](O)[C@H]3COC[C@@H]23)OCO4)cc(OC)c1OC", "growth": "57.8% (inactive)"},
      {"smiles": "Cc1cc(C)c(N2C(=O)CC(Sc3ccccc3N)C2=O)c(C)c1", "note": "(stereo not given)", "growth": "68.8% (inactive)"},
      {"smiles": "CC1(c2ccccc2)NC(=O)N(CC(=O)Nc2cccc(I)c2)C1=O", "note": "(stereo not given)", "growth": "84.2% (inactive)"},
      {"smiles": "Nc1cc2c(cc1N)-c1ccccc1C2", "growth": "7.76% (active) and 64.3% (inactive)"},
      {"smiles": "COc1ccc2[nH]cc(-c3nc(-c4cn(C)c5c(Cl)nccc45)cs3)c2c1", "growth": "30.5% (inactive)"}
    ]}
  ]
}
